Screens (PubChem)
Rab9 promoter act = qHTS Assay for Rab9 Promoter Activators | Huh7 Rab9 promoter-luciferase reporter, luminescence, 24 h | AID 485297, 2010 | Potency, µM (doses to about 9.22 µM), usual class: activators | actives 2.8% (n = 320,000); further: nearly all actives have a fitted effect of over 60% in size
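Rab9 promoter-driven luciferase in stably transfected Huh7 cells; 1500 cells/well rested 2 h, exposed to compound in DMSO for 24 h at 37 °C, 5% CO2. Luminescence read 10 min after adding luciferase reagent at ambient temperature.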
NPC1 promoter act = qHTS Assay for NPC1 Promoter Activators | Potency, µM (top dose mostly 9.22 µM), hits mostly activators | actives 2.4% (n = 320,000) | Huh7 NPC1 promoter luciferase reporter, 24 h; further: nearly all actives have a fitted effect of over 60% in size
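Luminescence read-out of NPC1 promoter-driven luciferase in stably transfected Huh7 cells; compounds delivered in DMSO and left 24 h at 37C, 5% CO2, qHTS titration format.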
FLuc modulator = qHTS profiling assay for firefly luciferase inhibitor/activator using purifed enzyme and Km concentrations of substrates (counterscreen for miR-21 project) | Luciferin 4-monooxygenase (Photinus pyralis), P08659 | purified FLuc, Km substrates, luminescence inhibition | Potency, µM (titrated, usually from 57.5 µM), hits mostly inhibitors | actives 6.9% (n = 360,000) | AID 588342, 2011; further: nearly all actives have a fitted effect of over 55% in size
Target sequence (P08659 whole entry, looked up): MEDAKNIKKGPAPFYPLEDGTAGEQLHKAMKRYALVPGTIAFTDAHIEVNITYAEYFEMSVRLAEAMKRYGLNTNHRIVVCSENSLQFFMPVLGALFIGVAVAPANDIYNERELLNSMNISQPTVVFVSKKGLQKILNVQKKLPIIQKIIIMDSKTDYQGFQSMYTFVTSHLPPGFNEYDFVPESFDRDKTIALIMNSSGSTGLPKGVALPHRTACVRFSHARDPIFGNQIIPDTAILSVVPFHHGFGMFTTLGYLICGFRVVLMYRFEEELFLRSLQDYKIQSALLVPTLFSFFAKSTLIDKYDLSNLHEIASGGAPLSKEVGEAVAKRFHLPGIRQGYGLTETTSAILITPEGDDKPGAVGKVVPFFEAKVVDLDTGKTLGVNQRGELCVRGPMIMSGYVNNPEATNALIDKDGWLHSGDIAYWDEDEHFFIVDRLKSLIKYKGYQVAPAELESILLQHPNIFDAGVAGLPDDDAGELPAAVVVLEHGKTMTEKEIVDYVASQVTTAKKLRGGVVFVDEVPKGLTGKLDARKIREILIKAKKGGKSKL
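Purified P. pyralis luciferase (10nM final) with 10uM D-luciferin and 10uM ATP (Km levels) in 50mM Tris acetate pH 7.5, 10mM Mg acetate, 0.01% Tween-20, 0.05% BSA; qHTS 6-point titration, ~60 µM downward; luminescence read.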
ELG1 genotoxic = qHTS screen for small molecules that induce genotoxicity in human embryonic kidney (HEK293T) cells expressing luciferase-tagged ELG1. HEK293T ELG1-luciferase reporter, luminescence, 16 h. Potency, µM (series often up to 46 µM), most hits filed as activators. actives 1.3% (n = 330,000). AID 504466, 2011; further: nearly all actives have a fitted effect of over 60% in size
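HEK293T cells expressing luciferase-tagged ELG1 were exposed to compound or DMSO vehicle for 16 hr at 37 °C and 5% CO2. Luciferase activity was then measured with ONE-Glo after 30 min at room temperature.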
SMN2 splice up = qHTS Assay for Enhancers of SMN2 Splice Variant Expression; HEK293 SMN2-luciferase splicing reporter, luminescence, 30-36 h; Potency, µM (series often up to 46.1 µM), hits mostly activators; actives 2.8% (n = 210,000); AID 1458, 2008; further: nearly all actives have a fitted effect of over 55% in size
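qHTS luciferase splicing reporter: luminescence rises when SMN2 exon 7 is included in transfected HEK293 cells. Compound exposure lasted 30-36 h at 37C, with 4.5 mM final sodium butyrate as control, followed by a ONE-Glo read.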
Luc counter = Counterscreen for Luciferase (Kinase-Glo TM) Inhibition; Luciferin 4-monooxygenase (Photuris pensylvanica), Q27757; Kinase-Glo luciferase, ATP luminescence, 8 min; Potency, µM (titrated, usually from 38.3 µM), most hits filed as inhibitors; actives 0.28% (n = 200,000); further: nearly all actives have a fitted effect of over 60% in size
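Kinase-Glo luciferase light output from ATP and luciferin was measured with 10 uM ATP, within the enzyme's linear range. Buffer: 50 mM imidazole pH 7.2, 50 mM KCl, 7 mM MgCl2, 0.01% Tween 20, 0.05% BSA; luminescence read after 8 min at ambient temperature.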
Hits are given with their value; . = inactive; ? = inconclusive; / = no result given; [ ] = dose if it differs, or a comment. Hits are enriched below; roughly 7.3% of the tested compounds scored in any of these assays. The call rests on the fitted dose curve; in most records, active means well fitted curve in the direction sought with a large enough effect; inconclusive means small, poorly fitted or top-dose-only effect, or another doubt; inactive means no such curve, though single readings can be large; an effect the other way counts as inactive or inconclusive.

SMILES	Rab9 promoter act	NPC1 promoter act	FLuc modulator	ELG1 genotoxic	SMN2 splice up	Luc counter
CCN(C(=O)COC(=O)c1cc(-c2ccc(C)o2)nc2ccccc12)C1CCS(=O)(=O)C1 (configuration not stated)	.	.	19µM	.	.	.
O=C(COC(=O)c1cccnc1Cl)c1cccc(Cl)c1	.	.	13µM	.	.	.
COc1cccc(OCc2cc(C(=O)N3CCN(C(C)=O)CC3)no2)c1	3.16µM	?	?	?	/	/
CCCCNC(=O)c1nn(-c2ccc(C)cc2)c(=O)n(C)c1=O	/	/	.	/	/	/
Cc1ccccc1NC(=O)NNC(=O)c1ccc2ccccc2c1	.	.	.	.	/	/
CCOC(=O)c1sc(=NC(=O)c2cc(OC)c(OC)c(OC)c2)n(C)c1C	.	.	.	.	.	.
Cc1ccc(C(=O)Nc2cccc(NC(=O)c3ccc(C)o3)n2)o1	.	.	15µM	.	/	/
COc1ccc(-c2nc3c(c4c2C[C@H](c2ccccc2)OC4)CN(S(=O)(=O)c2ccc4c(c2)OCCN4C)CC3)c(C)c1	/	/	/	/	.[9.22 µM]	.[7.66 µM]
c1ccn2cc(CSc3nnc4ccccn34)nc2c1	1µM	3.5µM	13µM	10µM	.	.
CCOC(=O)c1c(C)[nH]c(N=Nc2ccc(OC)cc2)c1C	?	3.5µM	7.6µM	?	/	/
Cc1ccc(-c2nnc(-c3ccc4c(c3)OCO4)o2)cc1	0.71µM	1µM	1.3µM	6.5µM	11µM	.
COc1ccc(C(=O)Nc2nc3n(n2)C(c2ccc(F)cc2)C=C(c2ccc(Cl)cc2)N3)cc1 (configuration not stated)	/	/	.	/	/	/
CCN(CC)CCCC(C)NC(=O)c1ccc(-n2c(=O)c(=O)[nH]c3ccccc32)cc1 (configuration not stated)	/	/	/	/	/	.
COc1cccc(C(=O)Nc2ccc(NC(=O)Cc3ccccc3)cc2)c1	.	.	.	.	/	/
Cc1ccc2oc(-c3ccc(C)c(NC(=O)C(C)(C)Oc4ccc(Cl)cc4)c3)nc2c1	/	/	3.8µM	/	?	/
NC(=O)[C@@H]1CC2(CC(c3cccc(NC(=O)COc4ccc(Cl)cc4)c3)=NO2)CN1C(=O)c1ccccc1 (some centres not stated)	.	.	15.1µM	.	/	/
CC(=O)c1sc2nc(-c3ccco3)ccc2c1N	?	?	3.8µM	21µM	/	/
CCCCC/C=C\C/C=C\C[C@H](O)/C=C/C=C\CCCC(=O)O	/	/	/	/	.	.
COc1ccc(Cl)cc1NC(=O)Cn1nc(Cc2ccncc2)c2ccccc2c1=O	/	/	.	/	.	/
Cc1cccc(-n2c(C)cc(C=C3C(=O)c4ccccc4C3=O)c2C)c1	?	?	0.85µM	?	.	.
Cc1ccc(C(=O)NC2CCN(C(=O)Nc3ccccc3)CC2)cc1	.	.	.	.	/	/
CCOc1ccc(NC(=O)c2ccco2)c([N+](=O)[O-])c1	1.6µM	2µM	2.4µM	?	14µM	.
CCC(=O)N1CCc2cc(S(=O)(=O)NC(CC(C)C)C(=O)NCc3ccc(F)cc3)ccc21 (configuration not stated)	/	/	.	/	.	/
O=c1[nH]cc(CS(=O)(=O)Cc2c[nH]c(=O)[nH]c2=O)c(=O)[nH]1	/	/	/	/	.[9.22 µM]	.[7.66 µM]
COc1ccc(/C=N/NC(=O)CSc2ccccn2)cc1OC	.	.	19µM	.	/	/
SMILES	Rab9 promoter act	NPC1 promoter act	FLuc modulator	ELG1 genotoxic	SMN2 splice up	Luc counter
CCOc1ccc(OCC)c(NC(=O)c2ccc(CNc3c(N4CCCC4)c(=O)c3=O)cc2)c1	.	.	.	.	/	/
Cc1ccc(O)c(NC(=O)CCC2CCCCC2)c1	.	?	7.57µM	?	.	.
O=C(COC(=O)c1cc(Br)ccc1O)Nc1ccc2c(c1)OCO2	.	.	.	.	/	/
Cc1cc(C)cc(NS(=O)(=O)c2ccc3c(c2)NC(=O)C(C)S3)c1 (configuration not stated)	/	/	.	/	/	/
COc1ccccc1CCNC(=O)c1ccc(Br)s1	.	.	13.5µM	.	/	/
CCc1cc2c(=O)c(-c3cscn3)coc2cc1O	.	.	?	13µM	.	.
COc1ccccc1-c1nc2c(c(SCc3cc(C)ccc3C)n1)Cc1c(CO)cnc(C)c1O2	/	/	.	/	/	/
COc1ccc(NC(=O)c2ccc([N+](=O)[O-])o2)cc1	.	.	?	?	/	/
Cc1cccc(NC(=O)CSc2nnc3c4ccccc4n(C)c3n2)c1	/	/	.	/	.	/
COc1cccc([C@@H]2Oc3ccc(OC)cc3C(=O)[C@H]2OC(=O)NCCc2ccc(OC)c(OC)c2)c1	/	/	/	/	11µM	.
Cc1ccc(OCc2ccc(C(=O)N3CCOCC3)cc2)cc1C	1.41µM	3.55µM	6.75µM	?	11.2µM	.
O=C(NC1CC1)c1sc2cc([N+](=O)[O-])ccc2c1Cl	.	.	?	.	.	.
COc1cc(/C=C/c2ccc3cccc(O)c3n2)cc(OC)c1OC	.	.	?	?	/	/
